# Measurements as given in the supplement of paper PMC12340641.
# Over roughly 1,000 compounds, “relative growth recovery (pomalidomide 10 uM = 100%, DMSO = 0%)” has its median near -1.6; the highest 2% begin near 21. Only a selection was taken, and the highest values are over-represented in it overall.
# Test system: HEK293FT dCK*-IKZF1
# Assay: relative growth recovery (pomalidomide 10 uM = 100%, DMSO = 0%); higher = more growth rescue (IKZF1 fusion degradation)
# Conditions: compound concentration: 5 uM; AraC concentration: 0.3 uM; overnight pretreatment + 4 days AraC
# Protocol: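 Growth recovery screen of the molecular-glue-like (Specs) library. HEK293FT cells expressing a dCK*-IKZF1 fusion (primary) or dCK* alone (counter) were pretreated overnight with compound at 5 uM, then given 0.3 uM AraC for 4 days. Hoechst nuclei were counted by imaging. Primary: normalised to pomalidomide (100%) and DMSO (0%), mean of 2 replicates. Counter: normalised to no-AraC (100%) and AraC+DMSO (0%), single replicate.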
row,SMILES,relative growth recovery
1,COCCC(=O)N1CCC(c2cccc(Nc3nc(C)c(C)s3)n2)CC1,9.99%
2,CC(=O)N1CCCC(c2csc(Nc3ccc(C)cn3)n2)C1 (configuration not stated),-5.95%
3,Cc1nc(Nc2cccc(C3CCN(C(=O)CCc4c(C)n[nH]c4C)CC3)n2)sc1C,26%
4,Cc1cnc(Nc2cccc(C3CN(C(=O)CN(C(=O)CC(C)C)c4ccccc4)CCO3)n2)s1 (configuration not stated),1.34%
5,Cc1ccnc(Nc2nc(-c3sc(NC(=O)c4ccccc4)nc3C)cs2)c1,111%
6,COc1ccc2[nH]c(SCC(=O)Nc3ncccn3)nc2c1,1.53%
7,CC(=O)Nc1ccc(-c2csc(Nc3ccccn3)n2)cc1,2.7%
8,CCCOc1ccc(C(=O)Nc2ccc(S(=O)(=O)Nc3ncccn3)cc2)cc1,-3.33%
9,CCOCc1ccc(C(=O)N2CCC(c3cccc(Nc4ncc(C)s4)n3)CC2)cc1,29.5%
10,CC(=O)Nc1ccc(-c2csc(Nc3cccc(C)n3)n2)cc1,0.905%
11,CN(CCN1CCC(C(=O)O)CC1)c1cccc2c1C(=O)N(C1CCC(=O)NC1=O)C2=O (configuration not stated),5.47%
12,Cc1ccnc(NS(=O)(=O)c2ccc(NC(=O)Cc3ccc(Cl)cc3)cc2)n1,2.92%
13,COc1ccc(Cl)c2c1[nH]c1nc(SCC(=O)Nc3ccc(F)cc3)nnc12,-2.51%
14,Cc1cnc(Nc2cccc(C3CN(C(=O)COc4ccccc4)CCO3)n2)s1 (configuration not stated),-5.58%
15,Cc1ccc2[nH]c3nc(SCC(=O)Nc4ccc(C)c(Cl)c4)nnc3c2c1,-24.6%
16,CCCCc1cnc(Nc2cccc(C3CCN(C(=O)[C@@H]4CCCCN4)CC3)n2)s1,-11.4%
17,Cc1csc(Nc2cccc(C3CCCN3C(=O)CC3CC(C)(C)NC(C)(C)C3)n2)n1 (configuration not stated),-0.835%
18,Cc1ccc(OCC(=O)Nc2ccc(S(=O)(=O)Nc3nc(C)cc(C)n3)cc2)cc1,-1.25%
19,COc1ccccc1CCC(=O)N1CCOC(c2cccc(Nc3ncc(C)s3)n2)C1 (configuration not stated),10.8%
20,CCc1nccn1CC(=O)N1CCOC(c2cccc(Nc3ncc(C)s3)n2)C1 (configuration not stated),0.35%
21,COc1ccc(NS(=O)(=O)c2ccc(N)cc2)nn1,3.75%

row,SMILES,relative growth recovery
1,Nc1ccc(Oc2ccc3c(c2)C(=O)N(CCO)C3=O)cc1,2.76%
2,O=[N+]([O-])c1ccc(S(=O)(=O)Nc2ccc(Cl)cn2)cc1,-4.66%
3,O=C(Cc1cccs1)Nc1ccc(Oc2ccc3c(c2)C(=O)N(c2ccc(O)cc2)C3=O)cc1,-1.26%
4,CCCc1cnc(Nc2cccc(C3CCN(C(=O)Cn4c(CC(C)C)nc5ccccc54)CC3)n2)s1,-2.13%
5,Cc1cnc(Nc2cccc(C3CCCN3C(=O)Cn3cnc4ccccc43)n2)s1 (configuration not stated),-19.5%
6,O=C(/C=C/c1ccccc1)N1CCCC(c2csc(Nc3ccccn3)n2)C1 (configuration not stated),31.2%
7,Cc1cc(C)nc(NS(=O)(=O)c2ccc(NC(=O)c3ccc(Cl)cc3Cl)cc2)n1,-0.215%
8,Cc1ccc(Nc2nc(C3CCCN(CC(N)=O)C3)cs2)nc1 (configuration not stated),-5.75%
9,CC(=O)N1CCCC1c1csc(Nc2ccccn2)n1 (configuration not stated),-4.06%
10,Cc1csc(Nc2cccc(C3CN(C(=O)Cn4nc(C)ccc4=O)CCO3)n2)n1 (configuration not stated),1.32%
11,Cc1ccc(N2C(=O)c3ccc(Oc4ccc(N)cc4)cc3C2=O)cc1,-1.57%
12,Cn1nccc1/C=C/C(=O)N1CCCC1c1csc(Nc2ccccn2)n1 (configuration not stated),2.75%
13,Cc1csc(Nc2cccc(C3CCN(C(=O)c4cccnc4)CC3)n2)n1,8.94%
14,COCC(=O)N1CCCC1c1cccc(Nc2nc(C)cs2)n1 (configuration not stated),-7.27%
15,NCC(=O)N1CCC(c2cccc(Nc3ncc(Br)s3)n2)CC1,-17.1%
16,Cc1cc(NS(=O)(=O)c2ccc(NC(=O)CCCOc3ccc(Cl)cc3)cc2)nc(C)n1,-1.54%
17,Cc1csc(Nc2cccc(C3CCN(C(=O)Cn4nc(C)cc4C)CC3)n2)n1,16.9%
18,Cc1cnc(Nc2cccc(C3(C(=O)NCCO)CCN(C(=O)C4CCCCC4)CC3)n2)s1,-5.96%
19,O=C(/C=C/c1ccco1)N1CCCC(c2csc(Nc3ccccn3)n2)C1 (configuration not stated),18.9%
20,Cc1cc(NS(=O)(=O)c2ccc(NC(=O)c3cccnc3)cc2)nc(C)n1,1.28%
21,Cc1nc(Nc2cccc(C3CCCN3C(=O)CCCN3C(=O)CNC3=O)n2)sc1C (configuration not stated),3.93%

row,SMILES,relative growth recovery
1,Cn1nccc1/C=C/C(=O)N1CCC(c2cc3ccccc3c(Nc3nccs3)n2)CC1,-16.9%
2,O=C(Nc1ccc(S(=O)(=O)Nc2ncccn2)cc1)c1ccc([N+](=O)[O-])cc1,-0.33%
3,CC(=O)Nc1ccc(-c2csc(Nc3ccc(Cl)cn3)n2)cc1,-2.84%
4,COc1cc(NS(=O)(=O)c2ccc(NC(=O)COc3cccc(C)c3)cc2)nc(OC)n1,-18.6%
5,COc1cccc(OC)c1C(=O)N1CCOC(c2cccc(Nc3nc(C)cs3)n2)C1 (configuration not stated),7.41%
6,Cc1nc(Nc2cccc(C3CCCN3C(=O)c3ccc(=O)n(C)n3)n2)sc1C (configuration not stated),5.83%
7,COc1ccc2[nH]c3nc(SCC(=O)Nc4cc(Cl)ccc4OC)nnc3c2c1,-18.5%
8,Cn1nccc1/C=C/C(=O)N1CCCC(c2csc(Nc3ccccn3)n2)C1 (configuration not stated),40.9%
9,Cc1cc(Cl)ccc1OC(C)C(=O)Nc1ccc(S(=O)(=O)Nc2ccccn2)cc1 (configuration not stated),0.47%
10,Cc1ccn2cc(C(=O)N3CCCC3c3cccc(Nc4nc(C)c(C)s4)n3)nc2c1 (configuration not stated),39.7%
11,CC(C)Nc1nc(NC(C)C)nc(NS(=O)(=O)c2ccc(N)cc2)n1,-1.87%
12,CCCc1cnc(Nc2cccc(C3CCN(C(=O)CN)CC3)n2)s1,-15.8%
13,CC(=O)Nc1cccc(-c2csc(Nc3cccc(C)n3)n2)c1,5.18%
14,CC(=O)N1CCC(Cc2cccc(Nc3nc(C)cs3)n2)CC1,10.6%
15,Cc1cc(C)nc(NS(=O)(=O)c2ccc(NC(=O)c3ccccc3I)cc2)n1,-0.26%
16,CC(C)(N)C(=O)N1CCC(CO)(c2cccc(Nc3ncc(-c4ccccc4)s3)n2)CC1,-19.1%
17,COc1cc(NS(=O)(=O)c2ccc(NC(=O)c3ccccc3C(=O)O)cc2)nc(OC)n1,-4.23%
18,CCCc1cnc(Nc2cccc(C3(CO)CCN(C(=O)C4CCCCC4)CC3)n2)s1,-17%
19,COc1cc(NS(=O)(=O)c2ccc(NC(=O)C3CC3)cc2)nc(OC)n1,-1.71%
20,COCC(=O)N1CCOC(c2cccc(Nc3nc(C)cs3)n2)C1 (configuration not stated),2.9%
